# Experimental data published in PubChem BioAssay (NCATS).
# Results filed as inconclusive are left out. A call without a number means that no potency is given here. Activity calls are given as the source filed them. Calls come from the whole dose curve; as a rule, active = well fitted curve in the direction sought with a large enough effect; inconclusive = small, poorly fitted or top-dose-only effect, or another doubt; inactive = no such curve, though single readings can be large; an effect the other way counts as inactive or inconclusive.
# Assays:
# [1] = qHTS of pediatric cancer cell lines to identify multiple opportunities for drug repurposing: Primary screen for DAOY cells (AID 1347090); note: nearly all actives have a fitted effect of over 55% in size
# How it was run: (§1)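 Eight- or eleven-point concentration series, 48 h treatment at 37 degrees C in growth media; readout CellTiter-Glo luminescence. Potency and efficacy were taken from the concentration-response curves.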
# [2] = qHTS of pediatric cancer cell lines to identify multiple opportunities for drug repurposing: Primary screen for SJ-GBM2 cells (AID 1347091)
# How it was run: as §1
# [3] = qHTS of pediatric cancer cell lines to identify multiple opportunities for drug repurposing: Primary screen for U-2 OS cells (AID 1347096); note: nearly all actives have a fitted effect of over 50% in size
# How it was run: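 Cells (500-1,000/well) in growth media were settled 5 h at 37 degrees C, then given compounds for 48 h. Viability was read as CellTiter-Glo luminescence. Primary runs used MIPE at 11 points (0.78 nM-46 µM) and NPC at 8 points (0.59 nM-46 µM); follow-ups used 11 points.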
# [4] = qHTS of pediatric cancer cell lines to identify multiple opportunities for drug repurposing: Primary screen for Saos-2 cells (AID 1347097); note: nearly all actives have a fitted effect of over 40% in size
# How it was run: (§2)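 Quantitative HTS format: each compound titrated (MIPE 11 points from 0.78 nM, NPC 8 points from 0.59 nM) onto cells plated 5 hours earlier. After 48 h at 37 degrees C, CellTiter-Glo luminescence was recorded.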
# [5] = qHTS of pediatric cancer cell lines to identify multiple opportunities for drug repurposing: Primary screen for A673 cells (AID 1347092); note: nearly all actives have a fitted effect of over 45% in size
# How it was run: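 48 h compound exposure, A673, 500-1,000 cells/well, 37 degrees C/5% CO2. MIPE: 11-point, 0.78 nM-46 µM; NPC: 8-point, 0.59 nM-46 µM (final). Readout CellTiter-Glo luminescence after 15 min RT.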
# [6] = qHTS of pediatric cancer cell lines to identify multiple opportunities for drug repurposing: Primary screen for SK-N-MC cells (AID 1347093)
# How it was run: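 Metabolically active cells were quantified by ATP-dependent luminescence (CellTiter-Glo, 15 min at room temperature) following 48 h treatment. Cells had been plated at 500-1,000 per well and settled for 5 h beforehand.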
# [7] = qHTS of pediatric cancer cell lines to identify multiple opportunities for drug repurposing: Primary screen for NB-EBc1 cells (AID 1347095)
# How it was run: as §2
# [8] = qHTS of pediatric cancer cell lines to identify multiple opportunities for drug repurposing: Primary screen for SK-N-SH cells (AID 1347098); note: nearly all actives have a fitted effect of over 65% in size
# How it was run: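 Cells (500-1,000/well) rested 5 h, then received compounds for 48 h; metabolically active cells were measured by CellTiter-Glo luminescence. Final concentrations spanned up to 46 µM (MIPE, 11-point) or 0.59 nM-46 µM (NPC, 8-point) in primary screens, 11-point in follow-ups.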
# [9] = qHTS of pediatric cancer cell lines to identify multiple opportunities for drug repurposing: Primary screen for NB1643 cells (AID 1347099); note: nearly all actives have a fitted effect of over 50% in size
# How it was run: as §2
# [10] = qHTS of pediatric cancer cell lines to identify multiple opportunities for drug repurposing: Primary screen for BT-37 cells (AID 1347094)
# How it was run: as §2
# Potency is the fitted concentration of half-maximal effect.
Structure (SMILES),Potency [1],Potency [2],Potency [3],Potency [4],Potency [5],Potency [6],Potency [7],Potency [8],Potency [9],Potency [10]
COc1ccc2cc(-c3nc(-c4ccc(S(C)=O)cc4)[nH]c3-c3ccncc3)ccc2c1 (configuration not stated),inactive,14.8 µM (active),inactive,inactive,–,–,–,–,–,–
O=C(O)CCC1CCC(c2cc(F)ccc2F)(S(=O)(=O)c2ccc(Cl)cc2)CC1 (configuration not stated),11.8 µM (active),–,–,–,1.48 µM (active),0.0662 µM (active),inactive,inactive,2.35 µM (active),–
Cn1cc(C=C2C(=O)Nc3cccnc32)c2ccccc21,inactive,inactive,inactive,inactive,–,–,inactive,inactive,inactive,inactive
N#Cc1ccc(NC(=O)Nc2ccccc2Br)c2n[nH]nc12,inactive,–,inactive,inactive,23.5 µM (active),26.4 µM (active),–,–,–,–
CC(C)OC(=O)C(C)(C)Oc1ccc(C(=O)c2ccc(Cl)cc2)cc1,inactive,–,inactive,inactive,inactive,20.9 µM (active),–,inactive,–,–
CC1(C)CCC[C@@]2(C)[C@@H]1CC[C@@]1(C)OC(=O)C[C@H]21,inactive,–,–,–,inactive,8.33 µM (active),inactive,inactive,inactive,–
N#CC(=C(N)Sc1ccccc1N)C(C#N)=C(N)Sc1ccccc1N,23.5 µM (active),–,–,29.6 µM (active),2.35 µM (active),2.96 µM (active),inactive,–,20.9 µM (active),–
c1ccc2c(Cc3c[nH]c4ccccc34)c[nH]c2c1,3.72 µM (active),–,inactive,18.7 µM (active),2.35 µM (active),0.833 µM (active),–,9.61 µM (active),4.18 µM (active),–
O=c1cc(-c2ccccc2)oc2cc(O)cc(O)c12,inactive,–,inactive,–,inactive,inactive,inactive,–,inactive,–
CC#CCn1c(N2CCC[C@@H](N)C2)nc2c1c(=O)n(Cc1nc(C)c3ccccc3n1)c(=O)n2C,inactive,inactive,–,–,–,–,inactive,–,–,–
O=c1[nH]cnc2c1ncn2[C@H]1CC[C@@H](CO)O1,inactive,–,inactive,inactive,29.6 µM (active),9.35 µM (active),inactive,–,–,inactive
NC(=O)c1cccc2[nH]c(-c3ccc([C@H]4CCCN4)cc3F)nc12,inactive,inactive,inactive,inactive,–,–,18.7 µM (active),–,–,–
NS(=O)(=O)c1cccc2c1C(=O)c1cccc(O)c1C2=O,0.935 µM (active),0.59 µM (active),0.59 µM (active),0.264 µM (active),–,0.935 µM (active),0.833 µM (active),30.4 µM (active),1.05 µM (active),–
CCN(CC)CCOc1ccc(C(=C(Cl)c2ccccc2)c2ccccc2)cc1,inactive,–,inactive,–,29.6 µM (active),14.8 µM (active),inactive,–,–,inactive
O=C(O)CCc1nc(-c2ccccc2)c(-c2ccccc2)o1,inactive,inactive,inactive,–,–,inactive,inactive,inactive,inactive,–
CON=C(C(=O)N[C@@H]1C(=O)N2C(C(=O)OCOC(=O)C(C)(C)C)=C(C=Cc3scnc3C)CS[C@H]12)c1csc(N)n1,inactive,inactive,–,–,–,18.7 µM (active),inactive,inactive,–,–
COc1cc(NC(=O)c2ccc(-c3ccc(Cl)cc3)o2)cc(OC)c1,2.96 µM (active),–,–,inactive,7.43 µM (active),1.32 µM (active),inactive,1.52 µM (active),6.62 µM (active),–
Clc1ccc(Cn2c(CN3CCCC3)nc3ccccc32)cc1,inactive,inactive,–,–,–,inactive,inactive,–,inactive,–
COc1cc2c(cc1OC)CN(CCc1ccc(NC(=O)c3cc(OC)c(OC)cc3NC(=O)c3cnc4ccccc4c3)cc1)CC2,inactive,inactive,–,–,–,10.5 µM (active),inactive,19.2 µM (active),14.8 µM (active),–
CN1CCN(CCOc2cc(OC3CCOCC3)c3c(Nc4c(Cl)ccc5c4OCO5)ncnc3c2)CC1,18.7 µM (active),9.35 µM (active),–,–,–,11.8 µM (active),–,13.6 µM (active),–,7.69 µM (active)
NC1CCC(Nc2nc(Nc3ccc(C(=O)N4CCCCC4)cc3)c3ncn(-c4cccc(F)c4)c3n2)CC1 (configuration not stated),inactive,inactive,inactive,inactive,–,inactive,inactive,inactive,inactive,–
Cc1c[nH]c(C=C2C(=O)Nc3ccccc32)c1CCC(=O)O,inactive,18.7 µM (active),inactive,–,–,inactive,–,24.1 µM (active),–,inactive

Structure (SMILES),Potency [1],Potency [2],Potency [3],Potency [4],Potency [5],Potency [6],Potency [7],Potency [8],Potency [9],Potency [10]
COC(=O)[C@@H]1[C@H]2C[C@H]3c4[nH]c5ccccc5c4CCN3C[C@@H]2CC[C@@H]1O,inactive,inactive,inactive,–,–,inactive,inactive,inactive,inactive,–
CCN(CC)CCNC(=O)c1ccc(N)cc1,inactive,inactive,inactive,inactive,–,inactive,inactive,inactive,inactive,–
Clc1ccc(-c2nc3sccn3c2C=NOCc2ccc(Cl)c(Cl)c2)cc1,inactive,inactive,inactive,–,–,–,–,–,–,inactive
CC(C)(C)NC(=O)Nc1cccc(Nc2ncc(F)c(NC(C)(C)CO)n2)c1,inactive,–,inactive,inactive,18.7 µM (active),3.32 µM (active),–,–,–,inactive
O=C(O)C(O)Cc1ccc(O)c(O)c1 (configuration not stated),inactive,inactive,–,–,–,–,–,inactive,inactive,inactive
C=C1C(=O)OC(CCCCCCCC)C1C(=O)O (configuration not stated),inactive,20.9 µM (active),inactive,–,–,–,–,–,inactive,inactive
CCCNC(=O)NS(=O)(=O)c1ccc(Cl)cc1,inactive,inactive,inactive,inactive,–,–,inactive,inactive,inactive,inactive
CC(=O)Oc1cc2c(s1)CCN(C(C(=O)C1CC1)c1ccccc1F)C2 (configuration not stated),1.48 µM (active),–,–,–,1.48 µM (active),1.32 µM (active),3.72 µM (active),–,–,1.09 µM (active)
COc1ccc(-c2coc3cc(O)cc(O)c3c2=O)cc1,inactive,inactive,–,–,–,10.5 µM (active),inactive,24.1 µM (active),–,inactive
O=C(O)c1ccc(-c2cc3cccnc3c(-c3ccc4nonc4c3)n2)cc1,inactive,–,inactive,–,18.7 µM (active),3.32 µM (active),–,–,–,24.3 µM (active)
CC1(C)O[C@H]2C[C@@H]3[C@H]4CCC5=CC(=O)C=C[C@]5(C)[C@@]4(F)[C@@H](O)C[C@]3(C)[C@]2(C(=O)CO)O1,inactive,–,inactive,inactive,3.72 µM (active),8.33 µM (active),2.35 µM (active),inactive,14.8 µM (active),13.7 µM (active)
CC[C@H]1OC(=O)[C@H](C)C(=O)[C@H](C)[C@@H](O[C@H]2O[C@H](C)C[C@H](N(C)C)[C@@H]2O)[C@](C)(OC)C[C@@H](C)C(=O)[C@H](C)[C@H]2N(CCCCn3cnc(-c4cccnc4)c3)C(=O)O[C@]12C,inactive,inactive,inactive,inactive,–,–,inactive,–,–,–
CCNc1cc(NC2CCC(O)CC2)nc(Nc2ccc3c(ccn3Cc3ccccc3)c2)n1 (configuration not stated),–,29.6 µM (active),–,–,29.6 µM (active),–,–,–,–,–
O=C(Nc1ccccc1Br)N[C@@H]1CCN(c2ccc(C(F)(F)F)cn2)C1,11.8 µM (active),–,–,18.7 µM (active),–,–,–,–,–,–
CC(C)(C)Cn1c(N)nc2ccc(-c3[nH]c(C(C)(C)C)nc3-c3ccc(F)cc3)nc21,23.5 µM (active),–,–,inactive,–,–,inactive,–,11.8 µM (active),–
CC=CCC=CCCC(=O)[C@H]1O[C@@H]1C(N)=O,inactive,–,inactive,18.7 µM (active),–,–,–,inactive,–,inactive
CC(=NNC(=S)N1CCC1)c1ccccn1,–,0.0209 µM (active),inactive,inactive,0.0037 µM (active),0.0013 µM (active),0.0166 µM (active),–,0.001 µM (active),–
CN(C)C1CCN(C(=O)c2ccc(NC(=O)Nc3nc(N4CCOCC4)nc(N4CCOCC4)n3)cc2)CC1,–,0.105 µM (active),–,–,0.0118 µM (active),0.0166 µM (active),1.32 µM (active),–,0.372 µM (active),0.0273 µM (active)
O=C(O)c1ccc(-c2c[nH]c3ncc(-c4ccccc4)cc23)cc1C1CCCC1,inactive,–,–,–,–,0.166 µM (active),inactive,–,–,inactive
O=C(Nc1ccccc1-c1cn2c(CN3CCNCC3)csc2n1)c1cnc2ccccc2n1,23.5 µM (active),–,inactive,–,–,–,inactive,inactive,13.2 µM (active),–
CC[C@@]1(O)C[C@H](O[C@H]2C[C@H](N(C)C)[C@H](O[C@H]3C[C@H](O)[C@H](O[C@H]4CCC(=O)[C@H](C)O4)[C@H](C)O3)[C@H](C)O2)c2c(cc3c(c2O)C(=O)c2c(O)cccc2C3=O)[C@@H]1C(=O)OC,–,0.372 µM (active),inactive,16.6 µM (active),4.69 µM (active),18.7 µM (active),0.526 µM (active),–,–,0.385 µM (active)
